In the library only some 0.58% were active in any assay of this set; here they are far more common.
CatS block: inhibitors of human cathepsin S, biochemical, compound mixtures; P25774; recombinant cathepsin S, AMC dipeptide fluorescence, pooled mixtures; inhibition, %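 (tested at 5 µM per compound within 10-compound mixtures)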; 0.06% of 62,000 active; in the data active = inhibition above about 32%, passing the limit was not always enough; inconclusive = no clear call, values can overlap the other calls
CatB block: human cathepsin B inhibitors, primary screen, biochemical, fluorogenic substrate. purified cathepsin B, fluorescence. inhibition, %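 (tested at 10 µM)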. 0.1% of 63,000 active. AID 453, 2006. P07858; in the data active = inhibition above about 21%
CatL block: inhibitors of human cathepsin L, biochemical. AID 460, 2006. purified cathepsin L, fluorogenic substrate, fluorescence. Procathepsin L (Homo sapiens), P07711. 0.17% of 58,000 active. inhibition, %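 (tested at 10 µM)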; in the data active = inhibition above about 45%
CatB mix inh: cathepsin B inhibitors from pooled compounds, primary screen, biochemical, compound mixtures, AMC fluorescence | P07858 | Purified cathepsin B, AMC dipeptide fluorescence | inhibition, %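 (ten-compound pools at 5 µM per compound and 50 µM total)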 | 0.06% of 62,000 active; in the data active = inhibition above about 22%, passing the limit was not always enough; inconclusive = no clear call, values can overlap the other calls
Cathepsin G inh: human cathepsin G inhibitors, primary screen, biochemical, pooled compound mixtures, AMC fluorescence. P08311. purified enzyme, AMC-tetrapeptide fluorescence. inhibition, % at 5 µM (by protocol). 0.2% of 62,000 active. AID 581, 2007;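 active = inhibition above 20% in each of the two mixture wells holding the compound; inactive = inhibition of 20% or less in either well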
C1s block: complement C1s protease inhibitors, primary screen, biochemical, 10-compound mixtures | Complement C1s subcomponent (Homo sapiens), P09871 | purified C1s, fluorogenic AMC substrate, pooled mixtures | mean inhibition % of two 10-compound mixtures (hits give high values), % at 5 µM (by protocol) | 0.16% of 62,000 active | AID 538, 2006;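 active = inhibition above 20% in each of the two 10-compound mixture wells holding the compound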
A number is an active result; . = inactive; ? = inconclusive; / = not tested or not shown.

SMILES	CatS block	CatB block	CatL block	CatB mix inh	Cathepsin G inh	C1s block
CCOC(=O)N1CCN(c2c(N3CCc4ccccc43)c(=O)c2=O)CC1	.	.	.	.	.	.
O=c1/c(=C/c2cccc3ccccc23)sc2ncnn12	.	.	.	.	.	.
CC(=O)CCc1c(C)c2cccc(C)c2[nH]c1=O	.	.	104	.	.	.
CCN1C(=O)c2cccc3c(S(=O)(=O)Nc4c(C)n(C)n(-c5ccccc5)c4=O)ccc1c23	.	.	.	.	.	.
Cc1ccc(-c2nnn(CC(=O)N(Cc3ccccc3)C(C(=O)NC3CCCC3)c3ccncc3)n2)o1 (stereo not given)	.	.	.	.	.	.
Cc1cc(-c2nn3c(C)nnc3s2)ccc1NC(=O)C(C)(C)C	.	.	.	.	.	.
COCC(C)NC(=O)c1noc2c1CCc1cc(OC)ccc1-2 (stereo not given)	.	.	.	.	39	.
CC1(C)COCN1S(=O)(=O)c1ccc(C(=O)Nc2nnc(-c3ccc(Cl)s3)o2)cc1	.	.	.	.	.	23
Cn1c(=O)[nH]c(=O)c2c1nc(NCCCO)n2CCCc1ccccc1	.	.	.	.	.	.
O=S(=O)(/N=S1/CC=CCN1S(=O)(=O)c1ccccc1)c1ccccc1 (stereo not given)	.	35	/	?	.	.
CCOC(=O)C1=C(C)NC(=O)NC1c1c(O)ccc2ccccc12 (stereo not given)	.	.	.	.	.	.
Cc1ccc(/C=N/c2sc3c(c2C#N)CCC3)s1	.	.	105	.	.	.
Cc1cnc(C(=O)Nc2ccccc2-c2ccc(C)o2)cn1	.	.	.	.	28	.
O=C(CSc1ncn[nH]1)Nc1ccc(Br)cc1F	.	.	.	.	.	.
CN(C)c1ccc(C2N(c3cccc(Cl)c3)C(=O)C3CCCN32)cc1 (stereo not given)	.	.	.	.	.	.
COC(=O)c1[nH]c2ccc(C)cc2c1NC(=O)CN1CCCCC1C (stereo not given)	.	.	.	.	.	.
CCOc1cc2[nH]c(=S)n(CC3CCCO3)c(=O)c2cc1OCC (stereo not given)	.	.	.	.	.	22
O=C1c2ccccc2C(O)(Cc2ccccc2)N1C1CCCCC1 (stereo not given)	.	.	104	.	.	.
COC(=O)c1ccc(OC(=O)c2ccco2)cc1	.	.	.	.	.	34
COc1cccc(/C(O)=C2/C(=O)C(=O)N(CCN3CCOCC3)C2c2cccs2)c1 (stereo not given)	.	.	.	.	.	.
COC(=O)c1ccccc1NC(=O)Cn1c(-c2nonc2N)nc2ccccc21	/	70	66	82	.	.
COc1ccc(N2CCN(CCCNS(=O)(=O)c3c(C)noc3/C=C/N(C)C)CC2)cc1	.	.	75	.	.	.
CCOC(=O)N1CCN(c2c(N3CCN(c4ccccn4)CC3)c(=O)c2=O)CC1	.	.	86	.	.	.
CC(C)NC(=O)Cn1c(SCC(=O)N2CCCCCC2)nc2ccccc21	.	.	.	.	.	.
COc1cc2[nH]c(=S)n(CC3CCCO3)c(=O)c2cc1OC (stereo not given)	.	.	.	.	.	.
SMILES	CatS block	CatB block	CatL block	CatB mix inh	Cathepsin G inh	C1s block
Nc1nonc1-c1nc2ccccc2n1CC(=O)N1CCCCC1	.	81	66	86	.	.
C=CCNc1nc(N2CCCCC2)c(C#N)c2c1CN(Cc1ccccc1)CC2	/	.	.	/	/	/
CCSc1nc2ccccc2n1CC(=O)N1CCCCC1	.	.	56	.	.	.
O=C(c1ccc(COc2c(F)c(F)cc(F)c2F)o1)N1CCN(c2ccc(Cl)cc2)CC1	.	.	.	.	.	.
COc1cccc(N2C(=O)N(c3ccccc3)C3CS(=O)(=O)CC32)c1 (stereo not given)	.	.	.	.	.	.
CCOc1ccc2nc(NC(=O)Nc3cccs3)sc2c1	.	.	.	.	.	.
CCOc1ccc2[nH]c3c(N4CCN(c5ccccn5)CC4)ncnc3c2c1	.	.	.	.	.	69
Cc1ccc(/C=N/c2sc3c(c2C#N)CCCCC3)o1	.	.	.	.	.	.
C=CCSC1=C(C#N)C(c2ccc(OCC)cc2)CC(=O)N1 (stereo not given)	?	.	102	.	.	.

Screening results (PubChem)
